# Screening results from PubChem.
# Vc quorum ag: quorum light induction in luxS cqsA deficient V. cholerae | V. cholerae BH1578 lux reporter, luminescence, 6 h | AID 588436 | 350,000 compounds, 0.16% hits | activation, % at 18.7 µM; in the data active means activation mostly above about 9.7%, no sharp cut-off
# CCHF vOTU inh-1: CCHFV vOTU protease inhibition. 370,000 compounds, 0.55% hits. AID 651958. inhibition, % at 11.5 µM. Pep-AMC fluorescence; further: 0% = vehicle wells with enzyme and 100% = no enzyme wells
# PrPC TRFRET: inhibitors of human cell surface prion protein PrPC; TR-FRET read-out; AID 720596; P04156; 370,000 compounds, 0.43% hits; inhibition, % at 13.8 µM; in the data active means inhibition above about 24%; further: 0% = median of the test wells and 100% = reference compound wells
# Y pestis TopoI: inhibitors of Yersinia pestis topoisomerase I; 360,000 compounds, 0.064% hits; activity, % at 10 µM; Y. pestis Topo-I cleavage product accumulation, plate reader; in the data active means activity above about 50%, passing the limit was not always enough
# CCHF vOTU inh-2: confirmation of CCHF virus vOTU protease inhibitors | AID 686976 | Recombinant CCHFV vOTU, Pep-AMC fluorescence | shares compounds with CCHF vOTU inh-1 | 1,900 compounds, 17% hits | inhibition, % at 11.5 µM
# * marks the source's active call; other numbers are inactive results; i = inactive; . = no result given; ! = not confirmed by another sample. Compounds with a hit are over-represented: about 1.1% of the library has one in this group of screens. Unless noted, no stated cut-off is given here; in the data, active means inhibition above about 30%; inactive means the rest.
SMILES,Vc quorum ag,CCHF vOTU inh-1,PrPC TRFRET,Y pestis TopoI,CCHF vOTU inh-2
Cc1nnc2c3ccccc3c(-c3cccs3)nn12,1,-1,-10,-11,.
Nc1ccccc1C(=O)N1CCc2ccccc21,i,49*,-7,3,-4
COc1cc(NCCCCCCN)c2ncccc2c1OC,.,102*,-32,-25,94*
O=C(Nc1scc(-c2ccc(F)cc2)c1C(=O)O)c1ccco1,0,31*,1,-7,-6
Cc1ccc(S(=O)(=O)N2[C@@H](c3ccc(Cl)cc3)C(C(=O)O)=C[C@H]2CC2CCCC2)cc1,1,31*,-6,10,20
CCOCCOc1cc(NCc2ccccc2)c2ncn(C(C)C)c2c1,i,30*,-1,17,4
CCOC(=O)Cc1csc(NC(=O)COc2ccccc2OC)n1,0,5,-4,8,.
CCC(c1ccccc1)c1nnc(NC(=O)c2ccco2)s1 (stereo not drawn),-1,12,5,-7,.
CC(C)(C)c1cc(=O)n(-c2ccccc2)[nH]1,0,77*,-3,-5,-7
CCOC(=O)[C@]12CCC=C1N(Cc1ccc(Cl)cc1Cl)C(=O)[C@H](CC(=O)NCc1ccc(C)o1)C2,.,34*,11,.,-11
CCN(CC)CCOc1nc(C)nc2c1oc1ccccc12,-2,-15,-1,-2,.
O=C1OC(c2ccc3c(c2)OCO3)N(C(=O)c2ccc(Cl)c(Cl)c2)c2ccccc21 (stereo not drawn),1,7,-4,-2,.
O=S(=O)(c1ccccc1)c1cc(O)ccc1O,-1,-7,3,-7,.
CC(=O)Nc1ccc(S(=O)(=O)Nc2nc3ccccc3nc2Nc2ccc(N)cc2)cc1,-4,25,-3,4,.
O=C(O)c1ccccc1-c1c2cc(I)c(=O)c(I)c-2oc2c(I)c(O)c(I)cc12,0,37*!,-117,2,39*
CCCCCCCCN1C(=O)[C@H](CC(=O)N2CCCCC2)C[C@@]2(C(=O)OC)CC(C)(C)CC=C12,.,33*,8,.,13
CC1(C)CC(=O)C(C=Nc2ccc(N)cc2)=C(O)C1,1,63*,-11,-1,-8
O=C1C(SCCO)=C(SCCO)C(=O)c2ccccc21,1,114*,65*,3,107*
COc1ccc(OC)c(/C=N/Nc2nncn2/N=C/c2cc(OC)ccc2OC)c1,-1,32*,-9,10,-15
O=c1ccc2cc3c([nH]c4ccc(Br)cc43)oc-2c1O,0,32*,-13,-36,9
COc1ccc(/C=C2/C(=O)N(c3ccccc3)N=C2C)cc1OC,-1,93*,11,10,-20
COc1ccc(-c2nc(-c3ccccc3)c(-c3cc([N+](=O)[O-])ccc3C)[nH]2)cc1O,-3,9,-12,-14,.
Cc1cc(/C=C(\C#N)C(=O)O)c(C)n1CC(C)C,0,3,-10,-4,.
Cc1cc(N2CCOCC2)n2ncc(-c3ccc(Cl)cc3)c2n1,-1,1,-1,-1,.
O=c1[nH]c(SCc2ccc(Cl)cc2)nc2ccsc12,.,12,4,.,.
SMILES,Vc quorum ag,CCHF vOTU inh-1,PrPC TRFRET,Y pestis TopoI,CCHF vOTU inh-2
COc1ccc(CNC(=O)C/C(C)=N/NC(=O)c2ccccc2OC)cc1,-3,1,-2,1,.
CCC(=O)N1CCCC(C)(C(=O)Nc2ccc(OC(F)F)cc2)C1 (stereo not drawn),-1,31*,-1,-8,-18
CC(=O)N1c2ccc(S(=O)(=O)NCCC(=O)NCc3ccc(F)cc3)cc2CC1C (stereo not drawn),i,-2,2,4,.
COc1cc(C(c2c(C(=O)O)[nH]c3ccccc23)c2c(C(=O)O)[nH]c3ccccc23)ccc1OCc1ccccc1,i,39*,-1,0,22
COc1cc(/C=C/C(=O)NCCN2CCOCC2)cc(OC)c1OC,0,-17,1,-3,.
COC(=O)c1ccc(CN(C(=O)N2CCN(C)CC2)S(=O)(=O)c2ccc(C)cc2)cc1,-1,45*,5,-2,-19
CC1(C(=O)NS(=O)(=O)c2cccc(C#N)c2)CCN1C(=O)C1CCCCC1 (stereo not drawn),i,1,6,0,.
Cc1cc(NC(=O)CSc2ccccc2)no1,0,-3,4,1,.
COc1ccc(-c2cccc(C(=O)Nc3ccc(OC)c(OC)c3)c2)cc1,1,4,10,1,.
O=C(Cn1cc(C(F)(F)F)ccc1=O)NCCc1ccc(Cl)cc1Cl,0,-9,-2,-2,.
Nc1ccc(S(=O)(=O)NCC(=O)OC2CCOC2=O)cc1[N+](=O)[O-] (stereo not drawn),i,3,-21,2,.
Fc1ccc(Nc2nnc(C(F)(F)F)s2)cc1Cl,i,16,5,-5,.
O=c1[nH]c(Nc2ccccn2)cc2ccccc12,1,-14,-1,-8,.
Cc1cc(N2CCN(C(=O)c3ccoc3)CC2)n2nc(-c3ccccc3)cc2n1,1,6,-10,22,.
COc1cc(Nc2ccccc2Cl)c([N+](=O)[O-])nc1[N+](=O)[O-],-2,31*,-20,13,-7
CCOC(=O)c1ccc(NC(=O)c2cccc(S(=O)(=O)N3c4ccccc4CC3C)c2)s1 (stereo not drawn),1,6,0,-16,.
Cc1[nH][nH]c(=O)c1C(c1ccc(-c2ccc(F)cc2)o1)c1c(C)[nH][nH]c1=O,i,46*,-8,6,-9
Cn1c(SCC(=O)NCCc2ccccc2)nc2c([nH]c3ccccc32)c1=O,1,3,5,3,.
O=C(COc1ccccc1)Nc1ccccc1N1CCCCC1,8,6,8,42,.
Cc1nn(C(=O)CCC(=O)NCc2ccccc2Cl)c2ccccc12,0,8,13,3,.
C[C@@H]1[C@@H](Sc2ccccc2)CC(=O)O[C@@H]1c1ccc(-c2ccccc2)cc1,i,6,7,4,.
Nc1cc([N+](=O)[O-])cc2oc(-c3ccccc3)cc12,i,32*,-27,-33,-12
CCC(CNc1cc(OC)cc2cccnc12)NC1CCCCC1 (stereo not drawn),-1,110*,-12,-1,102*
